We go through 91 molecules from PubChem BioAssay AID485346 (Sanford-Burnham Center for Chemical Genomics, 2010).

Out of some 330,000 compounds screened, about 10,000 (3%) were called active.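 Rule for the calls: active = inhibition of at least 50% at 8 µM in the primary screen; inactive = the rest.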 The full list was thinned out, with actives kept by preference.

For the assay, the target named is Protein Mdm4 (Homo sapiens) + E3 ubiquitin-protein ligase Mdm2 (Homo sapiens) (UniProt O15151+Q00987). The assay is described as follows: disruptors of Mdm2/MdmX RING complex – cell-based, luminescence, split luciferase, SaOS-2, uHTS, primary screen (AID 485346). The conditions noted are these: SaOS-2 split-luciferase Mdm2/MdmX complementation, at 8 µM, stronger effect = higher value.
Chain of Protein Mdm4 (Homo sapiens) + E3 ubiquitin-protein ligase Mdm2 (Homo sapiens) (O15151 whole entry, looked up): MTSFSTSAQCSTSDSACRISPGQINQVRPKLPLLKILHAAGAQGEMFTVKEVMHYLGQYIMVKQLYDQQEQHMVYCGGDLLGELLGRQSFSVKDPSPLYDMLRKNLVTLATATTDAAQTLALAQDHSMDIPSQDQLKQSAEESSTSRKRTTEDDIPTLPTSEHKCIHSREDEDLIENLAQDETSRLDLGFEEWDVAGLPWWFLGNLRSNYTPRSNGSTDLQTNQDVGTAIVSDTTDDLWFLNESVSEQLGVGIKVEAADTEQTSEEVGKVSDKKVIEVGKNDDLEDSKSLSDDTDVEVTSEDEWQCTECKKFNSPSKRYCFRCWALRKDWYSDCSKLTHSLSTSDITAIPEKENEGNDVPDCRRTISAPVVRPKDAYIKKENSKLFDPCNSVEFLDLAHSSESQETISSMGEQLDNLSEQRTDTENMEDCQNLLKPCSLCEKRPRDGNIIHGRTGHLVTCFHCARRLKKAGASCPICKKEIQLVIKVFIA
Chain of Protein Mdm4 (Homo sapiens) + E3 ubiquitin-protein ligase Mdm2 (Homo sapiens) (Q00987 whole entry, looked up): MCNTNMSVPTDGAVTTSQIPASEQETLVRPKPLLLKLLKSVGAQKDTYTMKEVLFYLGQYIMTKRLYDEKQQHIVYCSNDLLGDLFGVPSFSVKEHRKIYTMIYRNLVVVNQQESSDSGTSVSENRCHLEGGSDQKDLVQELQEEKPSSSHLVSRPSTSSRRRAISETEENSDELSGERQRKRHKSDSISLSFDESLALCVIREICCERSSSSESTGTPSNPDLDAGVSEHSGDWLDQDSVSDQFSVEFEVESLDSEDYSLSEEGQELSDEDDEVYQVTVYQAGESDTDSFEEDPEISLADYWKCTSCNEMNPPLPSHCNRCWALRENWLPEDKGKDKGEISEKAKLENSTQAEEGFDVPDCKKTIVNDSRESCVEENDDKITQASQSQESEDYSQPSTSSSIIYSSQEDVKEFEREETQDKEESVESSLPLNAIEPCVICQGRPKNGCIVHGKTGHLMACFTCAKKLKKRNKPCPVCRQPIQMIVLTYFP
Broadly, the inhibition is the change of the read-out against control, counted positive when it falls. In the case of `CCc1nn(-c2cc(Oc3cccc4ccccc34)nc(-c3ccccc3)n2)c(N)c1C#N`, the inhibition is 86.8% (active).

For the molecule `O=C(NCc1cccnc1)c1ccccc1NC(=O)c1c(F)cccc1F`, the inhibition is 12.2% (inactive).

As to `N#Cc1ccc(C(=O)Nc2nc(-c3cccs3)c(C(=O)C(F)(F)F)s2)cc1`, the inhibition was 83.2% (active).

In the case of `CN1CCC(N(C)S(=O)(=O)c2ccc(NC(=O)c3cccc(C#N)c3)cc2)CC1`, the inhibition was -11.1% (inactive).

Regarding `CC(C)c1cc(C(=O)O)n[nH]1`, the inhibition was 5.75% (inactive).

Regarding `Nc1nc(COC(=O)CCC(=O)c2ccc(Cl)cc2)nc(Nc2ccccc2)n1`, the inhibition is -9.75% (inactive).

Take `Cc1cc2oc(=O)cc(CN3CCN(Cc4ccccc4)CC3)c2cc1C`: the inhibition is -23.1% (inactive).

With `O=C(COC(=O)/C=C/c1cn(-c2ccccc2)nc1-c1cccnc1)Nc1ccc(Cl)cc1Cl`, the inhibition was 61.3% (active).

Take `Clc1ccc(-c2nc3ccccn3c2CN2CCSCC2)cc1`: the inhibition is 15.3% (inactive).

As to `CN(C)CCNC(=O)/C(=C/c1cccc([N+](=O)[O-])c1)NC(=O)c1ccccc1`, the inhibition was -8% (inactive).

Regarding `COc1ccc(Nc2nnc(C)c3ccccc23)cc1`, the inhibition is 5.02% (inactive).

On to `Cn1c(C(=O)NCCc2ccsc2)cc2c(=O)n(C)c3ccccc3c21`, for which the inhibition is -6.58% (inactive).

For the molecule `Cc1ccc(Oc2nc(-c3ccccn3)nc3ccccc23)cc1`, the inhibition is 60.4% (active).

Consider `COC(=O)C1=C(C(=O)OC)[C@@H]2N(C)c3ccccc3[C@@]23C[C@@H](C(=O)OC)N(C(=O)c2ccco2)C3=N1`, for which the inhibition is 30% (inactive).

`O=C(CCNC(=O)c1ccccc1Cl)NCc1ccco1`: the inhibition was 2.16% (inactive).

On to `Cc1ccc(C)c(N2CCN(C(=O)CCCn3c(=O)c4cccn4c4cccnc43)CC2)c1`, for which the inhibition is 1.5% (inactive).

Take `O=C1N/C(=C/c2cccn2-c2ccccc2)C(=O)N1c1cccc(Cl)c1`: the inhibition was 53.8% (active).

`COc1ccccc1OCCCC(=O)Nc1ccc2c(c1)OCCO2`: the inhibition was 6.28% (inactive).

With `Cc1ccccc1CN1C(=O)c2ccccc2Sc2ccc(C(=O)NCCCN3CCOCC3)cc21`, the inhibition is 24.3% (inactive).

As for `CCN1C(=O)N[C@@H](CCc2ccccc2)C(C(=O)OC)=C1C`, the inhibition was 10.9% (inactive).

Take `CC(C(=O)Nc1ccc(F)c(F)c1F)N1CCCCCC1` (stereo unspecified): the inhibition is 24.1% (inactive).

With `CCOC(=O)N1CCN(CCC(=O)Nc2cc(OC)ccc2OC)CC1`, the inhibition was -21.2% (inactive).

With `COC(=O)c1cc(NC(=O)Cc2ccccc2[N+](=O)[O-])ccc1Cl`, the inhibition was -1.62% (inactive).

On to `CCOc1ccc(C(C)=O)cc1COC(=O)CNC(=O)c1cccs1`, for which the inhibition was 26.9% (inactive).

As for `COc1ccc(S(=O)(=O)N(CC(=O)N/N=C/c2ccccc2C(=O)O)c2ccccc2OC)cc1`, the inhibition is -6.42% (inactive).

Take `N#Cc1cccc(CSc2ncnc(N)n2)c1`: the inhibition was 7.81% (inactive).

For `CCN([C@H](CO)C(C)C)S(=O)(=O)c1ccccc1Br`, the inhibition is 33.9% (inactive).

For the molecule `CCN(CC)C(CNC(=O)CSc1nnnn1-c1cccc(F)c1)c1ccco1` (stereo unspecified), the inhibition was -4.51% (inactive).

Consider `CCOC(=O)CC(=O)CSc1nc(-c2ccccc2)cc(-c2ccc(Cl)cc2)c1C#N`, for which the inhibition is 17% (inactive).

For the molecule `O=C(c1cc(=O)c2ccccc2o1)N1CCN(c2ccccc2)CC1`, the inhibition was 17.2% (inactive).

Take `O=C(Cc1ccc(Cl)c(Cl)c1)Nc1ccc(SC(F)F)cc1`: the inhibition is 72.9% (active).

With `CC1CCCC(NC(=O)c2cc(-c3ccncc3)nc3ccccc23)C1C` (stereo unspecified), the inhibition is -4.9% (inactive).

With `Cc1cccc(Nc2nc3c(S(=O)(=O)c4ccccc4)nnn3c3ccccc23)c1C`, the inhibition is 77.7% (active).

For the molecule `CCC(c1nnnn1C1CCCC1)N(Cc1cccs1)Cc1cc2cccc(C)c2[nH]c1=O` (stereo unspecified), the inhibition was 56.1% (active).

As to `Cc1cc(C)nc(SCC(=O)c2ccc(Cl)cc2)n1`, the inhibition is 9.88% (inactive).

With `O=C1NC2(CCCCC2)N=C1c1ccccc1`, the inhibition was 4.91% (inactive).

Take `CC[C@]12c3[nH]c4ccc(Cl)cc4c3CCN1C(=O)[C@@H](CC(=O)NCCCOC)C[C@@H]2C(=O)N1CCN(C(=O)c2ccco2)CC1`: the inhibition was 2.9% (inactive).

Regarding `Cc1cc(C)c2[nH]c(=O)c(CN(Cc3ccccc3)C(=S)NCCCN(C)C)cc2c1`, the inhibition is 90.9% (active).

In the case of `O=c1c(-c2cccc(Cl)c2)c[nH]n1-c1ccccc1`, the inhibition is -13.8% (inactive).

For the molecule `COC(=O)NC1(C(F)(F)F)NC(=O)N(C2CCCCC2)C1=O` (stereo unspecified), the inhibition was -5.21% (inactive).

In the case of `NS(=O)(=O)c1ccc(N2C(=O)C3C4CC(C(Br)C4Br)C3C2=O)cc1` (stereo unspecified), the inhibition is -13.2% (inactive).

For the molecule `C[C@@H](C(=O)N1CCNCC1)n1cc(CCC(=O)O)nn1`, the inhibition is 3.92% (inactive).

On to `CCOc1ccc2[nH]c(=O)c(CN(CCCO)S(=O)(=O)c3ccc(F)cc3)cc2c1`, for which the inhibition is -3.41% (inactive).

Consider `CCOc1ccc(C(C)=O)cc1COC(=O)c1cnc(Cl)c(Cl)c1`, for which the inhibition was 97.4% (active).

For the molecule `O=c1ccc2cc(S(=O)(=O)NCCCc3ccccc3)ccc2[nH]1`, the inhibition was 23.1% (inactive).

For the molecule `CCN=c1sc(C(=O)Nc2ccccc2)c(C)n1CC`, the inhibition was 18.2% (inactive).

In the case of `CCOC(=O)/C=c1\s/c(=C\c2ccc(C#N)cc2)c(=O)n1CC(=O)Nc1cccc(C)c1C`, the inhibition is 78% (active).

For the molecule `OCCNCc1cccc(OCc2ccccc2Cl)c1`, the inhibition is 20.6% (inactive).

As to `CCOC(=O)c1c(C)oc2cc(Sc3ccccc3)c(O)c(O)c12`, the inhibition is 34.7% (inactive).

As to `CC(C)Cc1ccc(C(C)C(=N)N)cc1` (stereo unspecified), the inhibition is -18.4% (inactive).

For the molecule `COc1ccc(C2CC(c3cccs3)=NN2c2ccc(F)cc2)cc1OC` (stereo unspecified), the inhibition was -3.01% (inactive).

As for `O=C(CN1C(=O)c2cccc3cccc1c23)Nc1ccccc1`, the inhibition was 26.2% (inactive).

For the molecule `C/C(=N\NC(=S)NCc1ccccc1)c1ccc(Cl)cc1`, the inhibition is 12.3% (inactive).

For `Cc1ccc(C)c(N2CCN(C(=O)CCc3nc(-c4cccc(C(F)(F)F)c4)no3)CC2)c1`, the inhibition was -17.8% (inactive).

As for `O=C(CSc1nc2ccccc2c(=O)[nH]1)Nc1nc(-c2ccc(Br)cc2)cs1`, the inhibition was 75.5% (active).

Regarding `CCN(C(=O)CSc1nnnn1-c1ccc(OC)cc1)C1CCS(=O)(=O)C1` (stereo unspecified), the inhibition is -4.86% (inactive).

With `CCCn1c(N)c(C(=O)CSc2nnc3n2CCCCC3)c(=O)[nH]c1=O`, the inhibition is 2.64% (inactive).

Turning to `CC1=C/C(=N\OS(=O)(=O)c2ccccc2)C=CC1=O`, the inhibition was 89.3% (active).

With `O=C(Nc1cccnc1)c1noc2c1CCCCC2`, the inhibition is 3.42% (inactive).

Take `CC1CC(=S)Nc2ccccc2N1Cc1ccccc1` (stereo unspecified): the inhibition is 18.7% (inactive).

`Cc1cccc(NC(=O)CSC(N)=O)c1C`: the inhibition is 2.96% (inactive).

For `COc1cccc(C2=CC(=O)C[C@H](c3ccc(F)cc3)C2)c1OC`, the inhibition was 11.8% (inactive).

Regarding `COc1ccc(-c2cc(C(=O)N(C)CC(=O)Nc3ccccc3Cl)c3ccccc3n2)cc1OC`, the inhibition was 54.1% (active).

With `Fc1ccccc1Cn1cnc(NC(=S)NCCc2ccccc2)n1`, the inhibition was 45.1% (inactive).

On to `COc1ccc2[nH]c3c(c2c1)CCN1C(=O)C(CC(=O)NCCCN(C)C)C[C@H](C(=O)N2CCOCC2)[C@@]31CCC1CCCC1` (stereo partly specified), for which the inhibition is -3.6% (inactive).

With `C=CCOc1c2ccc(C(=O)N(CC)c3ccc(OC)cc3)cc2nn1C`, the inhibition was 13.6% (inactive).

`Cc1ccc(-c2cc(=O)[nH]c(NCc3ccccc3)n2)cc1`: the inhibition is -3.28% (inactive).

With `COc1ccccc1/C=N\Nc1cc(C)nc(-n2nc(C)cc2C)n1`, the inhibition was 57.4% (active).

`COc1ccc(CNC(=O)COC(=O)CCS(=O)(=O)c2ccc(C)cc2)cc1OC`: the inhibition is 21.8% (inactive).

In the case of `Cc1ccc2[nH]c3c(=O)n(Cc4ccccn4)cnc3c2c1`, the inhibition was 7.52% (inactive).

As to `CCOc1ccccc1Nc1ccc2nonc2c1[N+](=O)[O-]`, the inhibition was 9.13% (inactive).

Consider `O=C(Nc1ccc2c(c1)nc1n2CCCCC1)c1cc(S(=O)(=O)N2CCOCC2)ccc1Cl`, for which the inhibition was 4.51% (inactive).

As for `COc1ccccc1NC(=O)CCC(=O)OC(C)C(=O)c1ccccc1` (stereo unspecified), the inhibition was -23.8% (inactive).

In the case of `O=C(O)CCn1c(O)c(C=C2N=c3ccccc3=N2)sc1=S`, the inhibition was -11% (inactive).

For `O=C(/C=C/c1ccc(Cl)c([N+](=O)[O-])c1)c1ccc(O)cc1`, the inhibition is 98.7% (active).

Regarding `COc1ccc(-c2n[nH]c(C)c2-c2ccccc2OC)c(O)c1`, the inhibition is 38.6% (inactive).

For `Cc1cccc(NC(=O)C2CCN(S(=O)(=O)c3cccc4cccnc34)CC2)c1`, the inhibition is 14% (inactive).

With `O=C1CN(C(=O)c2cc(F)cc(F)c2)c2ccccc2N1`, the inhibition is 21% (inactive).

On to `CCO[C@@H]1OC(C(=O)NCc2nc3ccccc3[nH]2)=C[C@H](C2CCCCC2)[C@H]1CCCO`, for which the inhibition was 18.5% (inactive).

For `COc1ccc(OC)c(C2C3=C(N=c4s/c(=C\c5cccc(O)c5)c(=O)n42)c2ccccc2CC3)c1` (stereo unspecified), the inhibition was 79.2% (active).

As to `N#Cc1ccc(C2=CC(=O)C[C@H](c3ccc(Cl)cc3)C2)cc1`, the inhibition was -22.1% (inactive).

As for `O=C(NCCN1CCOCC1)c1cc(Sc2cccc(Cl)c2)nc2ccccc12`, the inhibition was -2.97% (inactive).

On to `Fc1ccccc1-c1cc2cc3c(cc2cn1)OCO3`, for which the inhibition was -231% (inactive).

For `OC(CN=c1sc2ccccc2n1CC(O)COc1ccccc1)COc1ccccc1` (stereo unspecified), the inhibition was 33.4% (inactive).

As to `CN(c1ccccc1)S(=O)(=O)c1cc(C(=O)N2CCN(c3ncccn3)CC2)ccc1Cl`, the inhibition is 77.3% (active).

For the molecule `CCOc1ccccc1C1C(C(=O)OC)=CN(C)C=C1C(=O)OC`, the inhibition was 8.07% (inactive).

Regarding `Cc1ccc(OCC(=O)Nc2ccc(NC(=O)c3cccs3)cc2)c(C)c1`, the inhibition was 13.5% (inactive).

Take `Cc1cc(Nc2cc(N3CCN(C)CC3)nc(Sc3ccc(NC(=O)C4CC4)cc3)n2)n[nH]1`: the inhibition was 88.2% (active).

As to `COc1ccc(OC)c(S(=O)(=O)n2c([N+](=O)[O-])cnc2C)c1`, the inhibition was 22.7% (inactive).

With `COc1ccc(CNC(=O)c2nnn(CC(=O)Nc3cc(C)cc(C)c3)c2N)cc1`, the inhibition is 48.3% (inactive).

For the molecule `COc1cc(OC)cc(-c2sc3ccc(OC)cc3c2-c2ccc3cc[nH]c3c2)c1`, the inhibition is 13.6% (inactive).
